# Hits are enriched below; roughly 6.3% of the tested compounds scored in any of these assays.
# VP16 counter: VP16 counterscreen qHTS for inhibitors of ROR gamma transcriptional activity; Drosophila S2 Gal4-VP16 UAS-luciferase, luminescence, 20 h; Potency, µM (top dose mostly 53.6 µM), without a hit: at the highest dose activity, negative = inhibition, hits mostly inhibitors; 310,000 tested, 3.5% active;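 note: Gal4-VP16 expression switched on by copper sulfate through the metallothionein promoter; % is set by controls: 0 for no effect and ±100 for the full control effect; nearly all actives have a fitted effect of over 50% in size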
# TGFb inhibitor: qHTS for Inhibitors of TGF-b | 410,000 tested, 1.2% active | Potency, µM (titrated, usually from 46.1 µM), for inactives: at the top dose activity, negative = inhibition, most hits filed as inhibitors | HepG2 CAGA-GFP TGF-b/SMAD3 reporter, GFP fluorescence, 18 h; TGF-beta stimulated, 500 pg/mL final | AID 588855, 2011; note: % is set by controls: 0 for no effect and ±100 for the full control effect; nearly all actives have a fitted effect of over 65% in size
#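 Read-out: total well GFP (ex488/em500-530) summed from mean per-cell fluorescence. Cells: HEPG2 CAGA-GFP, 1% FBS DMEM, 18 h at 37 degrees C with 500 pg/mL final TGF-beta. Unstimulated wells served as the full-inhibition control; stimulated DMSO wells = 0%.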
# HepG2 tox: qHTS for Inhibitors of TGF-b: Cytotox Counterscreen; HepG2 CAGA-GFP viability, ATP luminescence, 18 h; Potency, µM (top dose mostly 46.1 µM), inactives show at the highest dose activity change, negative = cytotoxicity, most hits filed as cytotoxic; 410,000 tested, 0.76% active
#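 CellTiter-Glo luminescence gave cytotoxicity after 18 hours at 37 degrees C. The cells were HepG2 CAGA-GFP in 1% FBS DMEM, stimulated with 500 pg/mL TGF-beta after compound addition. %Activity was normalised to no-cell wells (complete cell-killing) and DMSO (no toxicity), and curves were fitted and classified.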
# RORg inh: qHTS for inhibitors of ROR gamma transcriptional activity; Nuclear receptor ROR-gamma (Mus musculus), P51450; Drosophila S2 Gal4-RORgamma UAS-luciferase reporter, 20 h; Potency, µM (top dose mostly 53.6 µM), without a hit: top-dose activity change, negative = inhibition, actives largely listed as inhibitors; 310,000 tested, 5.4% active; AID 2551, 2010; note: % is set by controls: 0 for no effect and ±100 for the full control effect; nearly all actives have a fitted effect of over 60% in size
# Target sequence (P51450 whole entry, looked up, the tested form may be a part): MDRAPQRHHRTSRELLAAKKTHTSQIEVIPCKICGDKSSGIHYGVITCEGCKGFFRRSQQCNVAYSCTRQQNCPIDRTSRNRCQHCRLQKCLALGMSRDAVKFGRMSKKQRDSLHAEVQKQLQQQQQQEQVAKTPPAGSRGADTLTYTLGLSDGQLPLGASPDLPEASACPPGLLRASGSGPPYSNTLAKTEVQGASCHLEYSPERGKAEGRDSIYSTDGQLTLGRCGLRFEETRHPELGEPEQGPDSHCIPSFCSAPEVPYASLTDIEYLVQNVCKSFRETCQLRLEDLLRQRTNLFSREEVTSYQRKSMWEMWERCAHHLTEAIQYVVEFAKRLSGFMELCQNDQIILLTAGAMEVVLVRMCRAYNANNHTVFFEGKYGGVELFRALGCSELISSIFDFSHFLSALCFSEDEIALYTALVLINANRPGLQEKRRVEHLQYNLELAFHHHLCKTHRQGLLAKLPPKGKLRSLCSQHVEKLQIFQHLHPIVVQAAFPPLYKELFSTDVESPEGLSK
#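 A Gal4/UAS one-hybrid system in insect cells: metallothionein-promoter Gal4–ROR gamma fusion plus Photinus luciferase reporter. Copper sulfate 700 uM final, 20 hr ambient incubation, luminescent detection after 10 min with reagent.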
# ATXN2 expr inh: Primary qHTS for Inhibitors of ATXN expression | HEK-293 ATXN2-luciferase reporter, luminescence, 24 h | 360,000 tested, 0.72% active | Potency, µM (highest dose often 57 µM), inactives show top-dose activity change, negative = inhibition, hits mostly inhibitors | AID 1745845, 2022; note: % is set by controls: 0 for no effect and ±100 for the full control effect; nearly all actives have a fitted effect of over 55% in size
#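 ATXN2-luciferase reporter cells (luciferase flanked by upstream and downstream ATXN2 gene portions) were treated 24 h at 37 °C with compounds at up to 57 uM. SteadyGlo luminescence gave expression; GF-AFC fluorescence gave viability.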
# ATXN viability: Viability Counterscreen for Primary qHTS for Inhibitors of ATXN expression; S2 cells (HEK-293 line with an ATXN2-luciferase reporter) viability, CellTiter-Fluor protease fluorescence, 24 h; Potency, µM (titrated, usually from 56.7 µM), most hits filed as cytotoxic; 400,000 tested, 0.49% active; AID 651635, 2014; note: nearly all actives have a fitted effect of over 40% in size
# Active calls of the source: *; i = inactive; ? = inconclusive; / = not tested or not shown; ! = not confirmed by another sample; [ ] = remark or other dose. Calls come from the whole dose curve; as a rule, active = well fitted curve in the direction sought with a large enough effect; inconclusive = small, poorly fitted or top-dose-only effect, or another doubt; inactive = no such curve, though single readings can be large; an effect the other way counts as inactive or inconclusive. Potency is the fitted concentration of half-maximal effect.
SMILES,VP16 counter,TGFb inhibitor,HepG2 tox,RORg inh,ATXN2 expr inh,ATXN viability
CCN(CC)CCn1c(=S)[nH]c2cc(C(=O)NCc3ccccc3Cl)ccc2c1=O,-4%,11%,0%,-14%,-25%,?
COc1ccc(/C=C(\CC(=O)O)c2nc3ccccc3o2)cc1,5%,-9%,1%,17%,63%,i
Cc1ccccc1OCCCCCn1ccnc1,-6%,-10%,-24%,11µM*,-23%,i
O=C1CC(c2ccccc2F)c2cc3c(cc2N1)CCC3 (configuration not stated),-8%,?,-17%,6%,8%,i
CN(c1ccccc1)S(=O)(=O)c1ccc(NC(=S)NC(=O)C2CC2)cc1,?,-5%,2%,11µM*,-1%,i
O=C(N/N=C/c1ccc(N2CCCCC2)o1)c1ccccc1[N+](=O)[O-],8.9µM*,?,-16%,?,-25%,?
CN(Cc1ccccc1)C(=O)c1cccc(NC(=O)Cc2ccc(NC(=O)C3CCCN(C(=O)C4CCC4)C3)cc2)c1 (configuration not stated),/,-1%,-5%,/,6%,i
CCC(=O)C1=C(c2ccc(Cl)cc2)N(C(=O)CC)n2c(C)nnc2S1,/,6.3µM*,-29%,/,/,/
CCCc1c(OCC(O)COc2ccc3c(=O)cc(C(=O)O)oc3c2CCC)ccc(C(C)=O)c1O (configuration not stated),-16%,/,/,27%,/,/
Nc1nc2ccccc2n1/N=C/c1ccc2c(c1)OCO2,?,-24%,-14%,10µM*,63%,i
COC(=O)c1cccc(NC(=S)NCc2ccc(Cl)cc2)c1,4%[0.365 µM],-3%,1%,?,-7%,i
Cc1nc(NCc2ccccc2)c2nc(-c3ccccc3)n(CCCN(C)C)c2n1,-7%,/,/,-19%,/,/
NCCCCCc1nnc(SCc2ccc(Cl)c(Cl)c2)o1,10µM*,-13%,-1%,?,/,/
Cc1cccc(N2CCN(C(=O)Cn3ncc4c([nH]c5ccccc54)c3=O)CC2C)c1 (configuration not stated),/,14%,7%,/,8%,?
COc1ccc(NC(=O)CN(c2ccc(C)cc2)S(=O)(=O)c2cccs2)cc1,/,-4%,-1%,/,10%,i
CN[C@@H]1[C@@H](O)[C@@H](O[C@@H]2[C@@H](O)[C@H](O[C@H]3O[C@H](CN)[C@@H](O)[C@H](O)[C@@H]3O)[C@@H](N)C[C@@H]2NC(=O)[C@@H](O)CN)OC[C@]1(C)O,/,/,/,/,5%,/
COc1ccc(/C=C/C(=O)c2ccccc2)cc1COc1ccc(F)cc1,-4%,1%,-18%,?,?,?
Cc1c(C(c2ccccc2)c2c(C)n(C)n(-c3ccccc3)c2=O)c(=O)n(-c2ccccc2)n1C,1%,-5%,-3%,7%,-6%,i
Cc1cc(C)c2oc(-c3ccc(C)c(NC(=S)NC(=O)/C=C/c4ccco4)c3)nc2c1,1.4µM*,-47%,-38%,0.25µM*,-6%,i
COc1ccc(-c2nn(-c3ccccc3)cc2C(=O)N/N=C/c2ccc([N+](=O)[O-])o2)cc1,2%[10 µM],-4%,4%,-4%,?,?
COc1ccc(C(=O)NC(=S)N(C)C2CCCCC2)cc1,4µM*,-1%,3%,2µM*,25%,i
CC(C)(OC(=O)c1cccs1)c1cc2ccccc2c(=O)o1,/,-9%,-1%,/,8%,i
Cc1cc(C)c(C(=O)Nc2ccc3c(c2)OCCO3)c(C)c1,/,-1%,13%,/,/,i
COc1ccc([N+](=O)[O-])cc1NC(=S)NC(NC(=O)C(c1ccccc1)c1ccccc1)C(Cl)(Cl)Cl (configuration not stated),-13%,4.5µM*,-29%,34%,22µM*,?
Oc1cccc(C=Nc2cccc3ccccc23)c1O,13µM*,?,-98%,11µM*,?,?
SMILES,VP16 counter,TGFb inhibitor,HepG2 tox,RORg inh,ATXN2 expr inh,ATXN viability
COc1ccccc1CN1CCCC(n2cc(C(=O)N3CCCCC3)nn2)C1 (configuration not stated),/,/,/,/,/,i
Cc1cc(=O)oc2c(O)c(O)ccc12,-13%,-4%,-22%,?,-17%,i
COc1cc(NC(=O)c2ccc(Br)cc2)c(OC)cc1NC(=O)c1ccccc1,?,-2%,5%,?,/,?
CCOC(=O)c1c(CSc2ccc(CC)cc2)oc2ccc(O)c(CN(C)C)c12,?,?,22µM*,?,16µM*,/
Cc1ccnc(NC(=O)c2ccc(OCC3CCCO3)cc2)c1 (configuration not stated),/,2%,-53%,/,5.6µM*,i
C=C(C)CNC(=S)NN=C1c2ccccc2-c2ccccc21,?,-14%,-44%,3.2µM*,5%,/
Cc1ccc2nc(N(CCCN(C)C)C(=O)c3ccco3)sc2c1,1%,-9%,-25%,9%,-18%,?
CCOC(=O)c1c(C)oc2cc(Cl)c(O)c(CN(C)C)c12,-11%,4%,20%,5%,60%,i
O=C(/C=C/c1cccnc1)/C=C/c1cccnc1,5µM*,3.5µM*,6.3µM*,5µM*,?,?
O=C(N/N=C/c1cc(Br)cc(Br)c1O)c1ccncc1,-26%,?,-30%,4µM*,?,i
CC1(C(=O)NS(=O)(=O)c2ccccc2Cl)CCN1C(=O)CC1CCCC1 (configuration not stated),/,1%,-35%,/,0%,i
N#C/C(=C\c1cccc([N+](=O)[O-])c1)C(=O)NCc1ccc(Cl)cc1,18µM*,?,-28%,?,24µM*,?
CC(=O)NCCNc1nc(-c2cccnc2)nc2ccccc12,-2%,/,/,-17%,/,/
COC(=O)C1=C(C(=O)OC)[C@@H]2N(Cc3ccccc3)c3ccccc3[C@@]23C[C@@H](C(=O)OC)N(C(=O)c2cccs2)C3=N1,18µM*,?,-45%,?,?,?
O=C(CN(Cc1ccco1)Cc1ccco1)Nc1cc(S(=O)(=O)N2CCCCC2)ccc1Cl,/,?,5%,/,/,i
CC(C)=CCC/C(C)=C/C=N/NC(=O)c1cccc([N+](=O)[O-])c1,1.4µM*,-6%,-3%,1.6µM*,3%,i
CN1N=C(C(N)=O)CCC1=O,/,/,/,/,8%,i
COc1ccccc1N1C(=O)CC(Sc2n[nH]c(-c3cccc(C)c3)n2)C1=O (configuration not stated),5µM*,?,-56%,2.8µM*,30%,i
C[Se]CC[C@H](N)C(=O)O,0%,/,/,30%,/,/
CC1CCCCN1CCNC(=O)c1ccc2c(=O)n(Cc3ccc(Cl)cc3)c(=S)[nH]c2c1 (configuration not stated),?,?,13µM*,11µM*,?,i

# Screening data (PubChem BioAssay)
